Test results as given in PubChem BioAssay (NCI).
The panel holds about 79,000 compounds, 15% with a hit somewhere; the sample as a whole holds those more often. The source made the active and inactive calls. Cut-off read from the data, not from the text of the source: active = growth inhibition above about 70%; inactive = the rest.

Assay: NCI Yeast Anticancer Drug Screen. Data for the wt2 strain (AID 169);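 note: 0% = growth of vehicle-treated yeast cultures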
Conditions: S. cerevisiae wt2 strain growth inhibition, stronger effect = higher value
Experimental: Growth inhibition of yeast strains with defined genetic alterations is measured as a screen for potential anti-cancer activity. Selected strains with alterations in DNA damage repair or cell cycle control were exposed to compounds and growth inhibition was measured relative to vehicle treated controls. The strain used in this assay is wt2

SMILES | growth inhibition (at 1.2 µM) | growth inhibition (at 3.7 µM) | growth inhibition (at 11.0 µM) | growth inhibition (at 33.0 µM) | growth inhibition (at 100.0 µM)
CC(C)OC(=O)Nc1ccc2nc(-c3cscn3)[nH]c2c1 | -1% (inactive) | -2% (inactive) | -4% (inactive) | 2% (inactive) | 97% (active)
O=c1ssc(=Nc2ccccc2)n1-c1ccccc1 | -9% (inactive) | -15% (inactive) | -9% (inactive) | -9% (inactive) | 15% (inactive)
Nc1ncc(-c2ccc(Br)cc2)s1 | 8% (inactive) | 8% (inactive) | 8% (inactive) | 93% (active) | 98% (active)
O=C(O)c1ccc(N2C(=O)C=CC2=O)cc1 | -2% (inactive) | -1% (inactive) | 5% (inactive) | 22% (inactive) | 68% (inactive)
OCC(CO)C(c1cccc2ccccc12)c1cccc2ccccc12 | -4% (inactive) | 3% (inactive) | 98% (active) | 99% (active) | 90% (active)
COc1ccc(NC(=O)CC2SC(=Nc3ccccc3C)NC2=O)c([N+](=O)[O-])c1 (stereo not given) | -1% (inactive) | 7% (inactive) | 1% (inactive) | 11% (inactive) | 92% (active)
O=[N+]([O-])c1cccc2nc3ccccc3c(NCCC[N+]3([O-])CCCCC3)c12 | 0% (inactive) | 6% (inactive) | 25% (inactive) | 85% (active) | 96% (active)
COc1c(O)c(C=O)c(Br)c(C=O)c1O | -1% (inactive) | 2% (inactive) | 5% (inactive) | 30% (inactive) | 89% (active)
